# ± gives the uncertainty stated by the source.
# System: Candidatus Liberibacter solanacearum in potato hairy roots
# Assay: relative CLso titer (% of untreated control); higher = less inhibition of bacterial titer
# Conditions: 10 µM; 72 h
# Experimental: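 Primary screen of ~220 Spectrum collection (MicroSource) compounds at 10 µM (0.1% DMSO) on Candidatus Liberibacter solanacearum-infected potato hairy roots in multi-well plates (Gamborg B-5 medium, vacuum infiltrated, 21 °C, dark, 72 h). CLso titer was measured by qPCR of 16S rDNA normalised to potato RPL2 (2^-ddCq), pairwise-standardised against untreated controls, averaged over two biological replicates and expressed as % of untreated.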
row,Structure (SMILES),relative CLso titer
1,C[C@@](Cc1ccc(O)c(O)c1)(NN)C(=O)O,138.8 ± 1.3%
2,CCN(CC)C(=O)N1CCN(C)CC1,106 ± 9.8%
3,O=C1NS(=O)(=O)c2ccccc21,73.2 ± 19%
4,Nc1cccc2c1CN(C1CCC(=O)NC1=O)C2=O (stereo not given),143 ± 43%
5,COc1ccc(NS(=O)(=O)c2ccc(N)cc2)nn1,116.5 ± 0.47%
6,CCOC(=O)CCC(=O)O[C@H]1[C@H](O[C@@H]2[C@@H](C)[C@H](O[C@H]3C[C@@](C)(OC)[C@@H](O)[C@H](C)O3)[C@@H](C)C(=O)O[C@H](CC)[C@@](C)(O)[C@H](O)[C@@H](C)C(=O)[C@H](C)C[C@@]2(C)O)O[C@H](C)C[C@@H]1N(C)C,169 ± 3.5%
7,CNCCCN1c2ccccc2CCc2ccccc21,144 ± 1.5%
8,OC[C@@H](O)[C@@H](O)[C@H](O)[C@H](O)CO,70.5 ± 11%
9,Cc1cc(-c2ccccc2)nnc1NCCN1CCOCC1,86.8 ± 63%
10,N=C(N)NC(=O)c1nc(Cl)c(N)nc1N,54.7 ± 1.4%
11,CCN1CCC[C@H]1CNC(=O)c1cc(S(N)(=O)=O)ccc1OC,118 ± 86%
12,C#C[C@]1(O)CC[C@H]2[C@@H]3CCC4=Cc5oncc5C[C@]4(C)[C@H]3CC[C@@]21C,154 ± 40%
13,Cc1onc(-c2c(Cl)cccc2Cl)c1C(=O)N[C@@H]1C(=O)N2[C@@H]1SC(C)(C)[C@@H]2C(=O)O,145 ± 34%
14,COc1cccc2c1C(=O)c1c(O)c3c(c(O)c1C2=O)C[C@@](O)(C(C)=O)C[C@@H]3O[C@H]1C[C@H](N)[C@H](O)[C@H](C)O1,202 ± 6.5%
15,Nc1ccc(C(=O)O)cc1,67.7 ± 7.7%
16,C[C@@H](O[C@H]1OCCN(Cc2n[nH]c(=O)[nH]2)[C@H]1c1ccc(F)cc1)c1cc(C(F)(F)F)cc(C(F)(F)F)c1,117 ± 51%
17,CS(=O)(=O)OCCCCOS(C)(=O)=O,66.9 ± 7.5%
18,CC(C(=O)O)c1cccc(C(=O)c2ccccc2)c1 (stereo not given),132 ± 34%
19,CC1=C(/C=C/C(C)=C/C=C/C(C)=C\C(=O)O)C(C)(C)CCC1,80.8 ± 13%
20,C[C@@H]1C[C@H]2[C@@H]3CCC4=CC(=O)C=C[C@]4(C)[C@@]3(F)[C@@H](O)C[C@]2(C)[C@@]1(O)C(=O)COP(=O)(O)O,137 ± 29%

row,Structure (SMILES),relative CLso titer
1,CCN1CCCC(OC(=O)C(c2ccccc2)c2ccccc2)C1 (stereo not given),188 ± 36%
2,CO[C@@]1(NC(=O)Cc2cccs2)C(=O)N2C(C(=O)O)=C(COC(N)=O)CS[C@@H]21,130 ± 27%
3,CN(C)/N=N/c1[nH]cnc1C(N)=O,84.5 ± 19%
4,C[N+](C)(C)CCOC(N)=O,41.99 ± 0.24%
5,CC(=O)Oc1cc2c(s1)CCN(C(C(=O)C1CC1)c1ccccc1F)C2 (stereo not given),55.4 ± 2.9%
6,NC12CC3CC(CC(C3)C1)C2,42.5 ± 3.2%
7,CCOC(=O)[C@H](CCc1ccccc1)N[C@@H](C)C(=O)N1CCC[C@H]1C(=O)O,135 ± 34%
8,COc1ccc(CNc2nc(N3CCC[C@H]3CO)ncc2C(=O)NCc2ncccn2)cc1Cl,110 ± 46%
9,Cn1c(=O)c2c(ncn2CC(O)CO)n(C)c1=O (stereo not given),128 ± 10%
10,Oc1ccc(Cl)c2cccnc12,36.8 ± 11%
11,COc1cc(NS(=O)(=O)c2ccc(N)cc2)nc(OC)n1,96 ± 21%
12,C[C@@H]1C[C@H]2[C@@H]3CCC4=CC(=O)C=C[C@]4(C)[C@@]3(F)[C@@H](O)C[C@]2(C)[C@@]1(O)C(=O)CO,196 ± 16%
13,C[C@@H]1NC(=O)[C@@H](N)CNC(=O)[C@H](C2CCNC(=N)N2)NC(=O)/C(=C/NC(N)=O)NC(=O)[C@H](CNC(=O)CC(N)CCCN)NC1=O.N=C1NCCC([C@@H]2NC(=O)/C(=C/NC(N)=O)NC(=O)[C@H](CNC(=O)CC(N)CCCN)NC(=O)[C@H](CO)NC(=O)[C@@H](N)CNC2=O)N1 (stereo not given in full),63.2 ± 9.8%
14,CN1CCN(C(c2ccccc2)c2ccccc2)CC1,105 ± 31%
15,C[C@H]1c2cccc(O)c2C(=O)C2=C(O)[C@]3(O)C(=O)C(C(N)=O)=C(O)[C@@H](N(C)C)[C@@H]3[C@@H](O)[C@@H]21,125 ± 12%
16,Cn1nnnc1SCC1=C(C(=O)O)N2C(=O)[C@@H](NC(=O)[C@H](O)c3ccccc3)[C@H]2SC1,133 ± 14%
17,N=C(NCCCCCCNC(=N)NC(=N)Nc1ccc(Cl)cc1)NC(=N)Nc1ccc(Cl)cc1,89.5 ± 36%
18,CCN(CC)CCNC(=O)COc1ccc(OC)cc1,93.2 ± 2.3%
19,NS(=O)(=O)c1cc2c(cc1Cl)N=CNS2(=O)=O,31 ± 2.7%
20,Clc1cccc(Cl)c1NC1=NCCN1,55.5 ± 4.1%

# — the supplement of paper PMC7669877
